# Measured values as given in ChEMBL document CHEMBL3988442, “University of Dundee, Small-Polar-MMV Screening Library” (2021).
# Screen size: about 48,000 compounds; about 13,000 (27%) showed an effect of 50% or more. This is one part of the list.
# System: Wolbachia pipientis
# Assay: Anti-Wolbachia Cell-Based Screen
# Format: functional
# Parameters: scale not given: in the data most compounds retested in dose-response had high values
# Details: 5 µM
row,SMILES,Percent Effect
1,CCS(=O)(=O)N1CCC(c2nn(CCN(C)C)c3ncccc23)C1 (centres undefined),95.82%
2,COCC1COCCC12CCN(Cc1cccs1)CC2.O=C(O)C(F)(F)F (centres undefined),99.73%
3,O=C(c1cnc(O)cn1)N1C[C@@H]2CC[C@H](C1)N(Cc1ccccc1)C2,93.73%
4,CC(C)C(C(=O)N1CCCN(Cc2cnn(C)c2)CC1)n1cncn1 (centres undefined),-6.037%
5,CN(C)CCN(Cc1ccccc1)C(=O)CN1CCCNC1=O,-13.77%
6,CC(C)(C)Nc1c(C2CCCN(C(=O)C3CC3)C2)nc2ccccn12.Cl (centres undefined),97.63%
7,COCCN1CCOCC12CCN(Cc1ccn(C)n1)CC2.O=C(O)C(F)(F)F.O=C(O)C(F)(F)F,-14.13%
8,CCSCCNc1nc(-c2ccccn2)nc2c1c(C)nn2C,-9.72%
9,Nc1ncc(C(=O)N2CCC(O)(CO)CC2)c(-c2ccccc2)n1,-11.61%
10,CC(C)CSc1ccc(-n2cccn2)nn1,-15.59%
11,O=C(NCC1CC1)C1CCC2(CCN(C(=O)c3cccs3)CC2)O1 (centres undefined),94.19%
12,CCc1ccc(C2NCCc3cc4c(cc32)OCCO4)cc1 (centres undefined),132.5%
13,O=C(Cn1cnc(NC(=O)c2ccccn2)n1)NCc1ccccc1,11.88%
14,c1ncc2c(n1)CN(c1ncnc3[nH]ccc13)CC2,97.2%
15,COCC1N(C(=O)N2CCOCC2)[C@H]2CC[C@]1(O)CC2 (some centres undefined),110.4%
16,O=C(O)C(F)(F)F.O=C(O)C(F)(F)F.O=C(O)C(F)(F)F.c1cc(CN2CCOCC3(C2)CN(Cc2nccs2)CCO3)ccn1 (centres undefined),-17.66%
17,CCCn1ncc(C(=O)NCc2n[nH]c3c2CCCCC3)c1C,-11.8%
18,Cc1ccsc1C(=O)N1CCc2ncc(CN(C)C)n2CC1.O=C(O)C(F)(F)F,-9.607%
19,CC(=O)Nc1ccc2nc(-c3nccn3C[C@@H]3CCCO3)ccc2c1,-0.02427%
20,O=C(NC1CC1)[C@@H]1CCO[C@@H]2CCN(CC3CCC3)C[C@@H]21.O=C(O)C(F)(F)F,20.69%
21,COc1ccccc1CNC(=O)c1ccccc1-n1cnc(CN)c1,104.3%
22,CCOc1ccc(C(=O)N2CCN(c3nccn3C)CC2)cc1.Cl,123.5%
23,COCC1CN(Cc2c(C)noc2C)Cc2cn(C)nc21 (centres undefined),8.994%
24,O=C(CCn1ccccc1=O)Nc1ccc(I)cc1,-0.04239%
25,Cc1cc(S(=O)(=O)Nc2cccc(OC(F)F)c2)sc1C(=O)O,-5.292%
26,CCn1cncc1CN1CCN(CC2(c3ccc(C)cc3)CC2)CC1.Cl,124%

row,SMILES,Percent Effect
1,N#Cc1cccc(NC2CC(=O)N(CCc3ccc(F)cc3)C2)n1 (centres undefined),1.885%
2,Cc1ccc(CNC2(Cc3cc(-c4cccc(O)c4)on3)COC2)o1,-8.459%
3,CCc1nc(CN2CCCN(C(=O)C(C)n3ccnc3)CC2)cs1 (centres undefined),0.184%
4,CN(C)C(=O)C1CN(Cc2ccccc2)CCN(S(C)(=O)=O)C1 (centres undefined),1.114%
5,N#CC1(NC(=O)c2nccc3ccccc23)CCSCC1,-2.14%
6,Cn1cccc1C(=O)N1CCO[C@@H]2CN(Cc3nccs3)C[C@@H]2C1.O=C(O)C(F)(F)F,127.2%
7,c1cnc(NCCCOC2CCOCC2)nc1,1.156%
8,Cn1cncc1CN1CCC2(CC1)COCCN(S(C)(=O)=O)C2.O=C(O)C(F)(F)F,124.1%
9,CN1CCO[C@@H]2CN(C(=O)COc3cccc(Cl)c3)C[C@@H]2C1.O=C(O)C(F)(F)F,-8.699%
10,O=C(Cn1c(=O)n(Cc2ccco2)c2ncccc21)Nc1ccccn1,-4.791%
11,CCN1CCCC(CN2CCn3nc(CNC(=O)N(C)C)cc3C2)C1 (centres undefined),11.32%
12,O=C(O)C(F)(F)F.c1ncn(Cc2cn3c(n2)CN(CC2CCCCC2)CC3)n1,-9.983%
13,Cc1ccc(-c2nc3c([nH]2)CCNC3C(=O)O)c2cccnc12 (centres undefined),-6.719%
14,CN(CCCc1ccc(C(F)(F)F)cc1)Cc1nccn1C,-12.04%
15,O=C(NC1COC2(CCN(CC3CCC3)CC2)C1)c1ccccn1.O=C(O)C(F)(F)F (centres undefined),9.161%
16,Cc1[nH]ncc1C(C)NCc1ccc(F)cc1 (centres undefined),-5.411%
17,CNC(=O)C1(c2cnccn2)CCCN1C(=O)c1ccn(C)n1 (centres undefined),-6.037%
18,O=C(C1CCCN(Cc2ccccc2)C1)N1CCc2sccc2C1 (centres undefined),14.78%
19,COCCN1CCc2ccc(=O)n(Cc3csc(C)n3)c2CC1.O=C(O)C(F)(F)F.O=C(O)C(F)(F)F,-8.44%
20,Cc1cccc(CN2CCC(NCC3CNc4cc(C)nn4C3)CC2)c1 (centres undefined),17.46%
21,Cc1ccc(Oc2ncccc2C(=O)O)c(C)c1,113.8%
22,COCC(C)NC(=O)c1nnn(-c2ccc(Br)cc2)n1 (centres undefined),4.837%
23,Cn1cc(-c2nnn3c2COC(CNCc2nccs2)C3)cn1 (centres undefined),7.882%
24,Cc1ccc(CN2CCC3(CCCN(Cc4ccc(F)c(F)c4)C3)C2)o1 (centres undefined),-5.305%
25,CCN(CC)C(CNCc1ccc(O)cc1)c1ccco1 (centres undefined),0.1551%
26,CCC(O)CN1CCN(C(=O)c2ccn(-c3cccc(F)c3)n2)CC1 (centres undefined),-17.79%

row,SMILES,Percent Effect
1,CCOc1nnc(CN2CCC(N(C)Cc3noc(C)n3)C2)s1 (centres undefined),5.667%
2,Cc1nc(NCc2ccc(F)cc2)cc(C2CCCN2)n1.Cl (centres undefined),123.2%
3,O=C(CCc1ccncc1)N1CCc2c(ncnc2N2CCOCC2)C1,-13.92%
4,O=C(O)[C@@H]1CN(C(=O)Cc2ccccc2Cl)C[C@H]1C1CC1,117.2%
5,Cc1cnc(-n2cnnc2)c(-c2cccc3c2CCNC3)c1,-5.841%
6,Cc1ccc(N2CCCc3sc(C(=O)NCCC#N)nc32)nn1.O=C(O)C(F)(F)F,-4.317%
7,CNC(=O)CN1CCOCC2(CCCN(CCc3ccccc3)C2)C1.O=C(O)C(F)(F)F.O=C(O)C(F)(F)F (centres undefined),95.77%
8,C[C@H](NC(=O)OC(C)(C)C)c1nnc(S(=O)(=O)Cc2cccc(F)c2)o1,143.7%
9,COc1cnc(CN2CCN(CC(C)C)C(=O)C2C)cc1O (centres undefined),-7.655%
10,c1csc(-c2nc(CN3CCCC3Cn3cncn3)co2)c1 (centres undefined),2.244%
11,Cn1cc(-c2ncc3c(c2C(=O)O)CCN(CC2CCOC2)C3)cn1 (centres undefined),111.7%
12,NC(=O)c1ccnc(N2CCN(Cc3ccc(F)cc3Cl)CC2)c1,9.794%
13,O=C(O)C(F)(F)F.c1csc(CN2CCC3(CCOCC3COCC3CC3)CC2)n1 (centres undefined),99.84%
14,Cc1cccc(C)c1OCCNC(=O)CNC(=O)C1CCCC1,-3.994%
15,CN(C)C(=O)[C@H]1C[C@@H]2CCN(Cc3ccoc3)C[C@@H]2O1.O=C(O)C(F)(F)F,113.2%
16,O=C(c1ccn(-c2cccc(Cl)c2)n1)N1CCN(C2CC2)CC1,7.351%
17,Cc1ccc(C)c(OC(C)C(=O)NCc2cccnc2)c1 (centres undefined),-19.9%
18,COc1cc(N2CCC3(CC2)CN(S(C)(=O)=O)c2ccccc23)ncn1,110.7%
19,CC(C)n1ccnc1C1CCN(Cc2ccc(Cl)c(F)c2)CC1,-2.763%
20,O=C1CC2(CCN(C(=O)c3ccc4c(c3)CCCO4)C2)C(=O)N1 (centres undefined),-2.87%
21,CC(=O)N1CCC(c2nccnc2Nc2cnccn2)CC1,118.2%
22,O=C(c1cc(CC2(NCC3CCCCC3)COC2)no1)N1CCCCC1,0.2272%
23,c1ccc(OCC2CC3(CCN(Cc4ccncc4)CC3)CO2)nc1 (centres undefined),4.031%
24,CC(C)NC(=O)NCc1ccnc(N(C)C)n1,-10.55%
25,Cc1ccsc1C(Cn1ccnc1-c1ccccc1C(=O)O)N(C)C (centres undefined),-13.02%
26,COC1(CNS(=O)(=O)c2ccccc2Cl)CCSC1 (centres undefined),-2.993%

row,SMILES,Percent Effect
1,CC(C)Cn1cncc1CNC(=O)c1cccc(-n2cnnc2)c1,1.824%
2,CC(C)c1nnc2ccc(N3CCC(C(=O)Nc4nccs4)CC3)nn12,11.38%
3,O=C(NC1CC1)N1CCc2ccc(=O)n(Cc3cccnc3)c2CC1.O=C(O)C(F)(F)F,-14.38%
4,CCN1C(=O)C2(CCOCC2)c2cc(NC(=O)COC)ccc21,1.52%
5,Cc1nn(CC(=O)N2CCN(Cc3cccnc3)CC2)c(C)c1Cl,2.693%
6,COCCN1CCN(Cc2noc(C3CC3)n2)CC1C (centres undefined),-13.95%
7,O=C(c1ccc2c(c1)OCO2)N1CCCC(Nc2ccc(F)cc2)C1 (centres undefined),-14.66%
8,CC(C)c1nc(CN(C)C2CCCN(c3cccnn3)C2)no1 (centres undefined),109.3%
9,O=C(O)c1ccc(CCNC(=O)C2(c3ccccc3)CC2)cc1,2.318%
10,CCOc1cccc2c1OCC(=O)N(c1ccc3c(c1)OCO3)C2,112.1%
11,CN(Cc1nc2ccccc2o1)CC1CCCN1c1cccnn1 (centres undefined),4.649%
12,COCCN(Cc1ccccn1)C(=O)c1ccc(=O)n(C)c1,4.944%
13,CC(C)CC(C)NCc1cccnc1N1CCN(c2ccccn2)CC1 (centres undefined),-4.161%
14,Cc1nnc(N2C[C@@H](OCC3CCCC3)[C@H]3OCCC[C@H]32)s1.O=C(O)C(F)(F)F,-7.489%
15,Cn1cc(C(=O)N[C@@H]2CN(Cc3ccoc3)[C@@H]3CCCO[C@@H]32)cn1,112.9%
16,COCC1CCN(S(=O)(=O)N2C[C@@H](C)[C@](O)(C3CC3)C2)CC1,-6.27%
17,COc1cc(Cl)c(C)cc1-n1nnc(C(=O)O)c1C,4.448%
18,CCOC1CC2(CCN(C(=O)Cc3ccccn3)CC2)C1.O=C(O)C(F)(F)F,-13.33%
19,COCCN(Cc1ccc(F)cc1Cl)C(=O)c1csnn1,2.289%
20,COC(=O)CN(Cc1ccccc1C)C(=O)CCCNC(=O)C1CC1,-13.3%
21,O=C1c2cccnc2OC(CN2CCOCC2)CN1Cc1cccs1 (centres undefined),106%
22,CCC1=N[C@@]2(CC[C@@H]3CN(S(=O)(=O)CC)C[C@@H]32)C(=O)N1CC,5.096%
23,CCN(CC)Cc1nc2c(o1)CN(C(=O)c1ccc3[nH]ccc3c1)C2.O=CO,2.766%
24,Cn1ccc(C(=O)N2CCN(c3ccccn3)CC2)cc1=O,94.46%
25,O=C(c1ccnc(C2CCNCC2)c1)N1CCCC(CO)C1 (centres undefined),100.1%
26,Cc1cccc(CN2C[C@H]3OC(=O)N(CCCN4CCOCC4)[C@H]3C2)n1,-5.32%
